Out of some 310,000 compounds screened, about 14,000 (4.5%) showed an effect of 50% or more. The effect is printed as a negative number. What follows is part of a selection rich in strong results, with near analogues and random picks from the rest.
biological target: human ether-à-go-go-related gene (hERG) potassium channel (human, UniProt Q12809); assay: primary screen, population patch clamp on CHO cells stably expressing hERG; higher = less effect of the substance
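Also: peak tail current of the secondary pulse compared with the same well before compound.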

human ether-à-go-go-related gene (hERG) potassium channel, sequence (Q12809 whole entry, looked up): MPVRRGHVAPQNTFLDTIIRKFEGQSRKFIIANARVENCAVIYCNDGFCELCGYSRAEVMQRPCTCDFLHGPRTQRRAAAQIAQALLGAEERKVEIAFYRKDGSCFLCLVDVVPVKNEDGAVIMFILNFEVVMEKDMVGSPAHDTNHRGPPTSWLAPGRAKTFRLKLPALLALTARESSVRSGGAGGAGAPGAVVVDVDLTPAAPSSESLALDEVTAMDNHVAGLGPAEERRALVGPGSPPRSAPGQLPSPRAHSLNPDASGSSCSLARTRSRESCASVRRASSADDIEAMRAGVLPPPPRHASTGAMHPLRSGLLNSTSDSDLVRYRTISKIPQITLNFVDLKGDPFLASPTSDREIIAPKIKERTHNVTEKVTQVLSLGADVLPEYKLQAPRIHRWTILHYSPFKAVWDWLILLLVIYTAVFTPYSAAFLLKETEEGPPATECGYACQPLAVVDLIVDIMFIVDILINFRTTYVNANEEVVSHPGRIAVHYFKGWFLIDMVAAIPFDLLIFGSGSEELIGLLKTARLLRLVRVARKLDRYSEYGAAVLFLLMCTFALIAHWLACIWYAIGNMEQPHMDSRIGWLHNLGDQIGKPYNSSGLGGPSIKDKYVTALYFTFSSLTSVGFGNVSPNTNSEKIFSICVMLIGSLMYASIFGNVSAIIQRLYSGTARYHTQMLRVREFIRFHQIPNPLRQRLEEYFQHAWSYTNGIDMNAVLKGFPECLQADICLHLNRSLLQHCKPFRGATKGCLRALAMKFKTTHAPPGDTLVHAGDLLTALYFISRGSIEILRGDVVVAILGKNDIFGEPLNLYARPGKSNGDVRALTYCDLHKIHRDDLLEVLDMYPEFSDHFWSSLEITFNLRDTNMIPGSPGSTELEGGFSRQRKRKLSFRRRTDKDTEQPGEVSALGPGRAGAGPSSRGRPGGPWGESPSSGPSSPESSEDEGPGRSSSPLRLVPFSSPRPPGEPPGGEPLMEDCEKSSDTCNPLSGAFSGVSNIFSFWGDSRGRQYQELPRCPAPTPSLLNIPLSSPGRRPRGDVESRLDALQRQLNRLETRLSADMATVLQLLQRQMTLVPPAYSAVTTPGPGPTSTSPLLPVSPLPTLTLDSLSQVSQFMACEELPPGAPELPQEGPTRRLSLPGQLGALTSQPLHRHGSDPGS

Row | SMILES | hERG current change (%, negative = inhibition) at 10uM [%]
1 | COc1cc2c(cc1NC(=O)C(C)OC(=O)c1ccc(S(=O)(=O)Nc3ccccc3Cl)cc1)oc1ccccc12 (stereo not shown) | 21.8
2 | CCOc1ccc(NC(=O)CNC(=O)c2ccc([N+](=O)[O-])cc2)cc1 | -7.46
3 | O=[N+]([O-])c1ccccc1/C=N\N1CCN(Cc2ccccc2Cl)CC1 | 9.77
4 | CCOc1ccc(NC(=S)NCCCN2CCN(c3ccc(OC)cc3)CC2)cc1 | -70.7
5 | COc1ccc(CNc2nc3nc(C)c(Cl)c(C)n3n2)cc1 | 2.05
6 | Cc1sc2ncnc(N3CCC(C(=O)Nc4ccc(Br)cc4Br)CC3)c2c1C | -7.07
7 | COc1ccc2c(c1)c(C(C)=O)c(C)n2CCc1ccc(OC)c(OC)c1 | -6.52
8 | COc1ccc(CCNC(=O)Cn2nnc(-c3ccccc3F)n2)cc1OC | 1.44
9 | O=C(c1ccc([N+](=O)[O-])cc1)N1CCc2ccccc2C1 | -44.7
10 | CN(C)CCOc1nc(-c2ccccc2)nc2c1oc1ccccc12 | -44.7
11 | CC1(C)CC(NC(=O)c2ccc(Cl)cc2Cl)CC(C)(C)N1 | 2.81
12 | C[C@H](NC(=O)c1ccccc1Cl)C(=O)OCC(=O)N1CCN(c2ccccc2)CC1 | -9.59
13 | CCCCCCCCn1sccc1=O | -33.8
14 | Cc1cccn2c(=O)c3cc(C#N)c(=O)n(-c4c(C)n(C)n(-c5ccccc5)c4=O)c3nc12 | -7.5
15 | CN1CCN(C(=O)COc2ccc(N(C)S(=O)(=O)c3ccc(F)cc3)cc2)CC1 | -4.56
16 | O=C(c1cc(=O)[nH]c2ccccc12)N1CCc2ccccc2C1 | 11
17 | CCOc1ccc(CN2CCN(Cc3ccc4cc(F)ccc4n3)CC2CCO)cc1 (stereo not shown) | -75.7
18 | Cc1nnc2ccc(N3CCCC3)nn12 | 6.22
19 | Cc1ccc(-n2c(SCC(=O)N3CCOCC3)nnc2-c2cccnc2)cc1C | -16.9
20 | COc1ccc(CN2CCCC(C(=O)Nc3cccc(-n4cnnn4)c3)C2)c(C)c1C (stereo not shown) | -62.7
21 | COc1ccc(-n2c(-c3ccc(Br)cc3)c[n+]3c2CCc2ccccc2-3)cc1.[Br-] | -85.2
22 | COCCNC(=S)Nc1ccc2nc(N3CCN(C)CC3)cc(C)c2c1 | 8.03
23 | COC(=O)C(=NNc1c(C)n(C)n(-c2ccccc2)c1=O)C(=O)OC | 9.93

Row | SMILES | hERG current change (%, negative = inhibition) at 10uM [%]
24 | CCC(CC)NC(=O)c1cc2c(C)nn(Cc3ccccc3Cl)c2s1 | 10.9
25 | O=C(CN(Cc1ccco1)C(=O)c1ccccc1F)Nc1ccccc1C(F)(F)F | 2.3
26 | O=C(Nc1ccccc1)N1CCC(c2nc(-c3ccc(S(=O)(=O)N4CCOCC4)cc3)no2)CC1 | -4.94
27 | CCN1CCN(c2nc3ccccc3nc2C(C#N)C(=O)OCc2ccccc2)CC1 (stereo not shown) | -73.7
28 | Cn1c(SCC(=O)N2CCCC2=O)nc2ccccc21 | 28.2
29 | O=C(CSc1nnc2scc(-c3ccccc3)n12)Nc1nsc(-c2ccccc2)n1 | -40.1
30 | O=C(Nc1cccc(S(=O)(=O)N2CCOCC2)c1)C1CCCN(C(=O)c2ccc(Cl)cc2)C1 (stereo not shown) | -32.4
31 | CCn1c(SCC(=O)NCc2cccs2)nnc1-c1cccs1 | -20.9
32 | CC(C)CN1CCN(Cc2c(F)cccc2Cl)CC1CCO (stereo not shown) | -10.4
33 | CC(C)Cn1c(N)c(C(=O)COC(=O)c2ccc(O)cc2O)c(=O)n(C)c1=O | 8.34
34 | COc1ccc(C(CNC(=O)COc2ccc(F)cc2Cl)N2CCCCC2)cc1 (stereo not shown) | -8.7
35 | CC1CCN(C(=O)c2cc3ccccc3c(=O)o2)CC1 | 5.74
36 | CC1CCCCN1Cc1ccc(N)cc1 (stereo not shown) | 12.7
37 | Cc1cc(C)c(C#N)c(Nc2ccc3c(c2)OCCO3)n1 | 5.17
38 | CC(C)OC(=O)CSc1nnc(COc2ccc([N+](=O)[O-])cc2)n1C | -69.9
39 | COc1cccc(N2CCN(c3nc(-c4ccccc4C)cc(=O)[nH]3)CC2)c1 | 3.88
40 | Cc1ccccc1CCN1CCCC(CN(C)CC(C)(C)C)C1 (stereo not shown) | 8.88
41 | N#CC(C#N)=C1C=CC=CN1/C(=C\c1ccco1)C(=O)c1ccccc1 | -57.8
42 | Cc1ccc(C(=O)Nc2ccc(Br)c(C(F)(F)F)c2)cc1 | 4.38
43 | CCCOc1ccc(C(=O)ON=C2CCN(C)CC2)cc1.Cl | -9.07
44 | CCCCOC(=O)c1ccc(NC(C)=O)cc1 | -11.2
45 | O=C(CN1CCN(Cc2ccccc2Cl)CC1)N=Nc1c(O)[nH]c2ccccc12 | -61.3
46 | CCn1c(CNC(=O)c2cccc(C)c2)nnc1SCC(=O)Nc1nnc(C)s1 | 15.4
